Measurements from PubChem BioAssay AID449762 (Southern Research Specialized Biocontainment Screening …, 2010).
About 1,900 (0.58%) of roughly 330,000 compounds were called active. Inconclusive results (about 4%) are left out. Rule as the data show it: inconclusive = inhibition above about 70% without an active follow-up result; inactive = below that. These entries were drawn from the full list. Potency and affinity values are given separately.

test: M. tuberculosis growth inhibition, HTS (AID 449762);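 also: bacterial growth assessed after seven days of incubation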; settings: M. tuberculosis H37Rv growth inhibition, 7H9 media; at 25 µM; hits give high values

| Structure (SMILES) | inhibition |
| --- | --- |
| Cc1nnc(SCCC(=O)Nc2ccc(F)cc2)s1 | 58.3% (inactive) |
| Cc1ccc(NC(=O)c2ccccc2NC(=O)c2cccnc2)cc1 | 11.1% (inactive) |
| O=C(NNC(=S)Nc1ccccc1Cl)c1ccccc1 | -3.72% (inactive) |
| CCn1cc(C(=O)NC(C)C)c(=O)c2cc(F)c(N3CCN(C(=O)c4ccco4)CC3)cc21 | 19.2% (inactive) |
| CCn1cc(C(=O)NCC(C)C)c(=O)c2cc(F)c(N3CCN(C(=O)c4ccco4)CC3)cc21 | 0.58% (inactive) |
| Cc1cc(C)nc(-n2nc(C)cc2NC(=O)c2ccc(S(=O)(=O)N3CCOCC3)cc2)n1 | 9.62% (inactive) |
| CC(=O)N/C(=C\c1cccc([N+](=O)[O-])c1)C(=O)NC(C)C | -0.52% (inactive) |
| Cc1nn(C)c(C)c1/C=C(/C(=O)C(C)(C)C)n1cncn1 | -1.56% (inactive) |
| Cc1c(Oc2ccc(C(F)(F)F)cc2[N+](=O)[O-])ccc2c3c(c(=O)oc12)CCC3 | -1.9% (inactive) |
| CCOc1ccc(N2C(=O)CC(NCC#N)C2=O)cc1 (configuration not stated) | 0.53% (inactive) |
| O=C1Nc2cc(C(=O)NCCCN3CCOCC3)ccc2S/C1=C/c1ccccc1F | 16.4% (inactive) |
| COc1ccc(/C=C2/Sc3ccc(C(=O)NCCCN4CCOCC4)cc3NC2=O)cc1OC | -4.7% (inactive) |
| COc1ccc(OC)c(-c2cc(C(=O)NC3CCCC3)c3ccccc3n2)c1 | -8.38% (inactive) |
| Cc1c(Cl)ccc2c(C(=O)O)cc(-c3ccccc3)nc12 | 0.17% (inactive) |
| CC1CCc2cc(F)ccc2N1C(=O)c1cccs1 (configuration not stated) | 1.29% (inactive) |
| Cc1nccn1-c1cc(C(C)(C)C)nc2c(-c3ccccc3)cnn12 | -1.52% (inactive) |
| CC(C)(C)c1cc(N2CCOCC2)n2ncc(-c3ccccc3)c2n1 | 3.06% (inactive) |
| CCCCNC(=O)C1=C(N)C(C(=O)Nc2ccc(C)c(S(=O)(=O)N3CCCCC3)c2)SC1=Nc1ccc(C)cc1C (configuration not stated) | -11.1% (inactive) |
| O=C(CCc1nc(-c2ccccc2Cl)no1)NC1CCCC1 | -5.48% (inactive) |
| COc1ccc(-c2cc(-c3ccccc3)c(C#N)c(S(C)(=O)=O)n2)cc1 | 8.53% (inactive) |
| CS(=O)c1nc(-c2ccc(Br)cc2)cc(-c2ccccc2)c1C#N (configuration not stated) | 65% (inactive) |
| CC1(C)Cc2nc3nc(SCC(=O)NCCc4ccccc4)n(-c4ccccc4)c(=O)c3cc2CO1 | -2.48% (inactive) |
| S=C(Nc1cccc(Cl)c1)N1CCOCC1 | -10.2% (inactive) |
| CCc1ccc2[nH]c(=O)c(CN(CCCN3CCOCC3)C(=O)Nc3ccccc3)cc2c1 | 4.92% (inactive) |
| Cc1ccc2[nH]c(=O)c(CN(CCCN3CCOCC3)C(=O)Nc3cccc(Cl)c3)cc2c1 | 10.9% (inactive) |

| Structure (SMILES) | inhibition |
| --- | --- |
| C=CC[C@@H](CC(=O)N[C@H](CO)Cc1ccccc1)C(=O)N[C@@H](C)COC(=O)[C@@H](CC=C)Cc1ccc(F)cc1 | 3.8% (inactive) |
| COc1ccccc1N1CCN(CCCCOc2ccc(F)cc2)CC1 | -1.86% (inactive) |
| Clc1cccc(OCCCCN2CCCCC2)c1 | 0.99% (inactive) |
| NC(=O)c1ccc(-c2ncc(-c3ccccc3)o2)cc1 | 51.1% (inactive) |
| COC(=O)c1ccc(-c2n[nH]c(=O)c3ccccc23)cc1 | -2.05% (inactive) |
| CCN1C(=O)[C@H]2[C@@H](c3ccc(-c4ccc(C(C)=O)cc4)cc3)N3CCCC[C@@]3(C(=O)OC)[C@H]2C1=O | -6.49% (inactive) |
| CCCCN1C(=N)N([C@@H](CCC)CN2CCC[C@H]2CN2C(N)=NC[C@H]2C(C)C)C[C@H]1[C@H](C)CC | 1.37% (inactive) |
| O=C(Cc1ccccc1)c1nc2ccccc2s1 | -3.11% (inactive) |
| Cc1cc(C)cc(OCC(=O)OCC(=O)c2cc(C)n(C3CC3)c2C)c1 | 54.3% (inactive) |
| Cc1cc(C(=O)COC(=O)COc2ccc(C#N)cc2)c(C)n1C1CC1 | 3.67% (inactive) |
| CC(=O)NC(Cc1c[nH]c2ccccc12)C(=O)Nc1ccc2c(c1)OCO2 (configuration not stated) | -2.05% (inactive) |
| C/C(=N/OC(=O)c1c(-c2ccccc2Cl)noc1C)c1cnccn1 | 3.98% (inactive) |
| COc1ccc(CN2CCNC(=O)C2CC(=O)N(C)Cc2cc(C)no2)cc1OC (configuration not stated) | -7.74% (inactive) |
| COC(=O)Cc1cc(=O)[nH]c(Nc2nc3ccccc3o2)n1 | 29.9% (inactive) |
| CCOC(=O)Cc1cc(=O)[nH]c(Nc2nc3ccccc3o2)n1 | -2.99% (inactive) |
| C/C(Sc1nnc(Cc2ccccc2)o1)=C(/O)c1ccccc1 | -0.32% (inactive) |
| S=C1NCCOCCOCCOCCOCCNC(=S)NCCOCCOCCOCCOCCN1 | -3.9% (inactive) |
| Cc1ccc(SC/C(O)=C(\C#N)c2nc3ccccc3s2)cc1 | 1.37% (inactive) |
| N#C/C(=C(/O)COc1ccccc1)c1nc2ccccc2s1 | 56.1% (inactive) |
| O=C(CCc1nc(-c2ccccc2)c(-c2ccccc2)o1)OCc1ccc(Br)cc1 | 70.2% (inactive) |
| O=C(O)CCc1nc(-c2ccccc2)c(-c2ccccc2)o1 | 6.1% (inactive) |
| O=C(Nc1nc2ccc(S(=O)(=O)N3CCCC3)cc2s1)c1ccco1 | -2.95% (inactive) |
| COc1ccccc1-n1c(/C=C/c2ccccn2)nc2ccccc2c1=O | -5.93% (inactive) |
| CC(C)N(C(=S)Nc1cc(S(=O)(=O)N2CCOCC2)ccc1Cl)c1ccccc1 | -5.84% (inactive) |
| Cc1cc(NC(=O)c2cc(-c3cccs3)nc3ccccc23)no1 | -0.3% (inactive) |

| Structure (SMILES) | inhibition |
| --- | --- |
| NNC(=O)c1cc(-c2cccs2)nc2ccccc12 | 9.4% (inactive) |
| CC(C)N(C1=N/C(=C\c2ccco2)C(=O)N1c1ccccc1)C(C)C | -0.07% (inactive) |
| Cc1noc(C(F)(F)F)c1C(=O)NNC(=O)c1cccc(C(F)(F)F)c1 | 3.93% (inactive) |
| CCOC(=O)C1C(=O)NC(SCC(=O)Nc2nccs2)=C(C#N)C1c1ccccc1OCC (configuration not stated) | 55.1% (inactive) |
| CC1CCCCN1CCNC(=O)C1CCCN(S(=O)(=O)c2cccc3nsnc23)C1 (configuration not stated) | 3.33% (inactive) |
| CN(C)c1nc(NCc2ccccc2)nc(N/N=C/c2ccc(Br)cc2)n1 | 3.27% (inactive) |
| CN(C)c1nc(NCc2ccccc2)nc(N/N=C/c2ccc(Cl)cc2Cl)n1 | 9.37% (inactive) |
| COc1ccc(N2CC(C(=O)O)CC2=O)cc1 (configuration not stated) | -12.1% (inactive) |
| CCC(=NCc1ccccc1)c1c(C(F)(F)F)[nH]n(-c2nc3ccccc3s2)c1=O | -0.69% (inactive) |
| COc1ccc(CN=C(C)c2c(C(F)(F)F)[nH]n(-c3nc4ccccc4s3)c2=O)cc1 | -13.3% (inactive) |
| COc1ccccc1NC(=O)CSc1nn2c(=O)c(C)nnc2s1 | -20.7% (inactive) |
| Cc1cc(C)nc(SCCCNCc2c(F)cccc2Cl)n1 | 0.32% (inactive) |
| Cc1ccc(-n2c(C)nc3ccsc3c2=O)cc1 | 9.48% (inactive) |
| Cc1ccc(-n2c(Cl)c(Cl)[nH]c(=O)c2=O)cc1 | -6.67% (inactive) |
| Cc1noc(C)c1COc1ccccc1C(=O)N1CCN(S(=O)(=O)c2ccccc2C(F)(F)F)CC1 | -1.24% (inactive) |
| COC(=O)c1cccc(NC(=O)Cc2ccccc2[N+](=O)[O-])c1C | 2.19% (inactive) |
| OC(Cn1cncn1)c1ccc(Cl)cc1 (configuration not stated) | -4.52% (inactive) |
| Cc1ccc(CNC(=O)NC23CC4CC(CC(C4)C2)C3)cc1 | 7.32% (inactive) |
| O=C(NCc1ccccc1)NC12CC3CC(CC(C3)C1)C2 | -2.17% (inactive) |
| Cc1noc(C)c1COc1ccc(C(=O)OCC(N)=O)cc1 | 12.9% (inactive) |
| Cc1noc(C)c1COc1ccc(C(=O)OCC(=O)NC2CCCCC2C)cc1 (configuration not stated) | 48.8% (inactive) |
| Cc1ccc(N2CC(C(=O)NC3=NCCS3)CC2=O)cc1 (configuration not stated) | 4.82% (inactive) |
| CCc1ccc2oc(-c3ccc(OC)cc3)cc(=Nc3cccc(C(=O)O)c3)c2c1 | 39.4% (inactive) |
| COc1ccc(-c2cc(=Nc3c(C)n(C)n(-c4ccccc4)c3=O)c3ccccc3o2)cc1 | 35.5% (inactive) |
| CNC(=O)c1cnn(-c2nc(-c3ccc(OC)cc3)cs2)c1C(F)(F)F | 9.09% (inactive) |

| Structure (SMILES) | inhibition |
| --- | --- |
| CCN1CCc2c(OCC(=O)Nc3ccccc3)cccc2C1=O | -8.51% (inactive) |
| COc1cccc(-c2cc(C(F)(F)F)nc(N3CCC(C)CC3)n2)c1 | 2.81% (inactive) |
| CC(=O)c1cccc(NC(=O)COC(=O)C2=COCCO2)c1 | -0.86% (inactive) |
| O=C(COC(=O)C1=COCCO1)Nc1ccccc1 | 65.9% (inactive) |
| O=C(COC(=O)C1=COCCO1)NCc1ccc(F)cc1 | 5.31% (inactive) |
| COc1ccc(CNC(=O)COC(=O)C2=COCCO2)cc1 | 12.1% (inactive) |
| CCCCN1C(=N)N([C@@H](C)CN2CCC[C@H]2CN2C(N)=NC[C@@H]2Cc2ccccc2)C[C@H]1Cc1ccccc1 | 67.2% (inactive) |
| CCCCN1C(=N)N([C@@H](CCC)CN2CCC[C@H]2CN2C(N)=NC[C@@H]2Cc2ccccc2)C[C@H]1[C@H](C)CC | 4.76% (inactive) |
| Cc1nc2ccc(NC(=O)N3CCN(c4ccccn4)CC3)cc2s1 | -4.34% (inactive) |
| O=C(O)c1ccc(N=NN2CCCC2)cc1 | -3.03% (inactive) |
| CNC(=O)c1cc2c(s1)CCCCCC2 | -5.87% (inactive) |
| CC1CCc2sc(C(=O)NC3CCCCC3)cc2C1 (configuration not stated) | -9.17% (inactive) |
| Nc1cccc(-c2ccc(CO)o2)c1 | 10.1% (inactive) |
| NC(=O)C1CCN(CC(=O)N2N=CCC2c2ccccc2)CC1 (configuration not stated) | -1.72% (inactive) |
| CCC(=O)N1CCc2cc(S(=O)(=O)N3CCCC3)ccc21 | -9.42% (inactive) |
| Cc1occc1C(=O)NN=C1C2CC3CC(C2)CC1C3 | -8.34% (inactive) |
| COc1cc2[nH]c3c(N4CCC(C(N)=O)CC4)ncnc3c2cc1OC | 6.79% (inactive) |
| COc1ccc(N2CCN(c3ncnc4c3[nH]c3ccccc34)CC2)cc1 | -0.78% (inactive) |
| COc1ccc2[nH]c3c(N4CC(C)OC(C)C4)ncnc3c2c1 (configuration not stated) | -0.53% (inactive) |
| Cc1ccc2c(c1)[nH]c1c(N3CCN(Cc4ccccc4)CC3)ncnc12 | 3.28% (inactive) |
| COc1cc2[nH]c3c(N4CCN(c5ccc(Cl)cc5)CC4)ncnc3c2cc1OC | -5.15% (inactive) |
| Cc1ccc2[nH]c3c(N4CCOCC4)ncnc3c2c1 | -3.57% (inactive) |
